According to PubChem BioAssay (NCATS):
Several values for one entry are separate records, joined by “and”; a condition that tells them apart may be missing. Equal values may be shown once. Results filed as inconclusive are left out. Where a call stands in place of a potency, no number is given. A structure can be active in one record and inactive in another. Activity calls are given as the source filed them. Unless noted, calls follow the shape of the full dose curve. Where a SMILES comes first, the peptide text is derived from it.

Columns and labels:
[1] = molecular target: Estrogen receptor (Homo sapiens) (UniProt P03372); test: qHTS assay for small molecule agonists of estrogen receptor alpha signaling (AID 588514); also: nearly all actives have a fitted effect of over 70% in size
Sequence of Estrogen receptor (Homo sapiens) (P03372 whole entry, looked up): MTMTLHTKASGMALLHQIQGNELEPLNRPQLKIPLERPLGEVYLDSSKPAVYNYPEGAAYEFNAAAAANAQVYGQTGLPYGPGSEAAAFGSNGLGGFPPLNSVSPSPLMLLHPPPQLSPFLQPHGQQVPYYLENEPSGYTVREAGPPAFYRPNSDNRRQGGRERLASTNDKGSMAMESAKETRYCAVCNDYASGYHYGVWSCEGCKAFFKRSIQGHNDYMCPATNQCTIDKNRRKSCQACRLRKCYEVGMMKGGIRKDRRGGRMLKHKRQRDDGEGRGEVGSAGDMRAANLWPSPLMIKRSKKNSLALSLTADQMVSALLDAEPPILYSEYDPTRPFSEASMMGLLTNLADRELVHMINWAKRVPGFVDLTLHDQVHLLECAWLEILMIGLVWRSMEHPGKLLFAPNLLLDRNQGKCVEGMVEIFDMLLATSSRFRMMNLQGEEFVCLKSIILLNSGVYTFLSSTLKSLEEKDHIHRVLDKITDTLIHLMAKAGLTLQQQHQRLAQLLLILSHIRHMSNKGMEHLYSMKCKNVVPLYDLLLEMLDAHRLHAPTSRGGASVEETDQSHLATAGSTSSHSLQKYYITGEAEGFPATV
Outline: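 Cells were plated at 5000/well, incubated 4 hrs at 37 C, dosed with compound titration series, incubated 18 hrs at 37 C, loaded with CCF4 dye for 2 hrs at RT, then fluorescence was read.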

[2] = molecular target: Bile acid receptor (Homo sapiens) (UniProt Q96RI1); test: qHTS assay for small molecule antagonists of farnesoid X receptor signaling (AID 588526); also: potency is read from the fitted curve at half-maximal effect
Sequence of Bile acid receptor (Homo sapiens) (Q96RI1 whole entry, looked up): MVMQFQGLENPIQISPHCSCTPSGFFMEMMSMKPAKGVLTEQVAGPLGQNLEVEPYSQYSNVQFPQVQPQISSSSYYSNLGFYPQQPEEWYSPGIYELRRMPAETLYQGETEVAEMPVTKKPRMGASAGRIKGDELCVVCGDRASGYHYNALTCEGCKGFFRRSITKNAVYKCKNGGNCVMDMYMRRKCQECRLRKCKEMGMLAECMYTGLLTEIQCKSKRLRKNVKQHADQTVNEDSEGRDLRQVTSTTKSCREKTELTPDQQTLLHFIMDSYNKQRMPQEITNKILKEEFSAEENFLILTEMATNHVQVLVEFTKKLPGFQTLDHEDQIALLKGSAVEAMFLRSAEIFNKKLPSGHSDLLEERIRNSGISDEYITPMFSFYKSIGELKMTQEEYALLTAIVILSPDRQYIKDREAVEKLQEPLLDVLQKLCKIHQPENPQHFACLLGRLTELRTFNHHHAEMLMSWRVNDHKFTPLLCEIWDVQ
Outline: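 Beta-lactamase reporter antagonist mode: HEK293T FXR-UAS-bla cells, titrated compound, CDCA stimulation, 16 h 37 C, CCF4 dye 2 h RT. Data normalized to CDCA 50 uM and DMSO; Hill-fit IC50.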

[3] = molecular target: Bile acid receptor (Homo sapiens) (UniProt Q96RI1); test: qHTS assay for small molecule agonists of farnesoid X receptor signaling (AID 588527); conditions: HEK293T FXR-UAS-bla, beta-lactamase ratio, 16 h; activation: stronger effect = higher value; also: series mostly up to about 77 µM
Outline: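 FXR-UAS-bla HEK293T cells (10% dialyzed FBS) preincubated 5-7 h at 37 C, then compounds at up to 92 uM for 16 h at 37 C. CCF4 beta-lactamase read-out after 2 h RT. Normalized to chenodeoxycholic acid (100 uM) and DMSO; Hill fit gave EC50 and efficacy.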

[4] = molecular target: Glucocorticoid receptor (Homo sapiens) (UniProt P04150); test: qHTS assay for small molecule antagonists of glucocorticoid receptor signaling (AID 588533; active = well fitted inhibition curve with a large enough effect in the signal ratio, with a control signal flat, not every such curve was filed as active; the % refers to the signal ratio;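 also: cells stimulated with 2 nM dexamethasone as agonist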; also: potency is read from the fitted curve at half-maximal effect)
Sequence of Glucocorticoid receptor (Homo sapiens) (P04150 whole entry, looked up): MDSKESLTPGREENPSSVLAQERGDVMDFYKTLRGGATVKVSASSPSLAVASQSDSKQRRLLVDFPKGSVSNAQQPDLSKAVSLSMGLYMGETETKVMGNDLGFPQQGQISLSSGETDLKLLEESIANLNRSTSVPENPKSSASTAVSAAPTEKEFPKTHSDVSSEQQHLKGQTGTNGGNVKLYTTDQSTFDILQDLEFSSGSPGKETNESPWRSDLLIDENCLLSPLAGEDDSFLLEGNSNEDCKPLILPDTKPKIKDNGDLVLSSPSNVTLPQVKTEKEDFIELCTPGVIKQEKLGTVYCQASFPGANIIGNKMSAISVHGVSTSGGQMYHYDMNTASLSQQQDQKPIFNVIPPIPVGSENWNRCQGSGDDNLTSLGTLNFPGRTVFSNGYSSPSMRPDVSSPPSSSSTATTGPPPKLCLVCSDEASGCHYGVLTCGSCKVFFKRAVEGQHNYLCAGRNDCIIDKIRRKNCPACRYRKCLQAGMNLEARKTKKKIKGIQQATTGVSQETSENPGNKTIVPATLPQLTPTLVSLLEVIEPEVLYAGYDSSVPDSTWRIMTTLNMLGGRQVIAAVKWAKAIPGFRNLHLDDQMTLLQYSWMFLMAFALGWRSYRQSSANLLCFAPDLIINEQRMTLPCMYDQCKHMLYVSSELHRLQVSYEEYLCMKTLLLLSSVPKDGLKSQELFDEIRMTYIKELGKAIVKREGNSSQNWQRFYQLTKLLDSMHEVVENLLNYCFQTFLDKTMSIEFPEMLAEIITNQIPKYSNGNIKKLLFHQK
Outline: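 Antagonist-mode qHTS: compound titrations added to GRE-bla HeLa cells, then dexamethasone 2 nM final; 18 h, 37 C. CCF4 FRET fluorescence normalized to dexamethasone and DMSO; IC50 from Hill fit.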

[5] = qHTS assay for small molecule antagonists of peroxisome proliferator-activated receptor delta signaling (AID 588535; active = well fitted inhibition curve with a large enough effect in the signal ratio, with a control signal flat, not every such curve was filed as active; the % refers to the signal ratio;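 as to max response: cells co-treated with a PPAR-delta agonist as stimulator during compound exposure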); conditions: HEK293T PPARd-UAS-bla, beta-lactamase FRET ratio, 18 h; 460 nm channel
Outline: (§1)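 HEK293T PPAR-delta-UAS-bla cells, 4000/well, 2% charcoal/dextran FBS; 5 h 37 C; cpd titration; 18 h 37 C; CCF4 2 h RT; FI 460/530 nm; Hill fit → IC50, efficacy.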

[6] = molecular target: Peroxisome proliferator-activated receptor delta (Homo sapiens) (UniProt Q03181); test: as above
Sequence of Peroxisome proliferator-activated receptor delta (Homo sapiens) (Q03181 whole entry, looked up): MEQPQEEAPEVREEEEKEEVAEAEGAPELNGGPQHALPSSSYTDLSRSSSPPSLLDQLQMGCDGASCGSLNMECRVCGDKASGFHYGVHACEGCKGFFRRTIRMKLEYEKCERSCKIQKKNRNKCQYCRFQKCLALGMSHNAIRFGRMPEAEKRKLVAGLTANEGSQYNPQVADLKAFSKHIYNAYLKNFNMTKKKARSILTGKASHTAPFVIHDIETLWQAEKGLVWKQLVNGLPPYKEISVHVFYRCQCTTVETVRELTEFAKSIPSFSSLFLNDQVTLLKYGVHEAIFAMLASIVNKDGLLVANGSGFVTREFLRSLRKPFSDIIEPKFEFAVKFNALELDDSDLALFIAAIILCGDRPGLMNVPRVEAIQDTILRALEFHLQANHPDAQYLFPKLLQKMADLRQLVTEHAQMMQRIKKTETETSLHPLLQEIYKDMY
Outline: as §1

[7] = molecular target: Peroxisome proliferator-activated receptor gamma (Homo sapiens) (UniProt P37231); test: qHTS assay for small molecule agonists of peroxisome proliferator-activated receptor gamma signaling (AID 588536; active = well fitted curve in the direction sought with a large enough effect in the signal ratio, with a control signal flat, not every such curve was filed as active; the % refers to the signal ratio)
Sequence of Peroxisome proliferator-activated receptor gamma (Homo sapiens) (P37231 whole entry, looked up): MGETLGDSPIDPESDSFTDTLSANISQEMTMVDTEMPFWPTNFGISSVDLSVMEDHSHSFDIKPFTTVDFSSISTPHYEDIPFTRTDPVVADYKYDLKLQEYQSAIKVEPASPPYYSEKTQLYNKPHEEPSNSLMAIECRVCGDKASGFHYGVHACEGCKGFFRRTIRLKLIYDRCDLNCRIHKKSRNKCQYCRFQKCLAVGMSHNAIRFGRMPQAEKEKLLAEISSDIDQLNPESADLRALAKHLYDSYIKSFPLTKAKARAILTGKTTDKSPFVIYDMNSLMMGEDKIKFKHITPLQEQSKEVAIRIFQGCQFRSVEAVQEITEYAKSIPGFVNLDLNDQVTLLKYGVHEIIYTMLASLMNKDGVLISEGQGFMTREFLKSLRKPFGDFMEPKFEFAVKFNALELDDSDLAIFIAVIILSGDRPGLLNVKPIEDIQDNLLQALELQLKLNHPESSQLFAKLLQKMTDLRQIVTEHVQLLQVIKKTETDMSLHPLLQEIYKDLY
Outline: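 GeneBLAzer PPAR-gamma-UAS-bla HEK293 cells in 1% charcoal/dextran-treated FBS medium were treated 16 h at 37 C with compounds. Beta-lactamase activity was read by CCF4 ratio (460/530 nm). Response was normalized to 2 uM rosiglitazone (100%) and DMSO, then Hill-fitted for EC50 and efficacy.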

[8] = molecular target: Retinoic acid receptor RXR-alpha (Homo sapiens) (UniProt P19793); test: qHTS assay for small molecule agonists of retinoid X receptor alpha signaling (AID 588544); also: potency is read from the fitted curve at half-maximal effect
Sequence of Retinoic acid receptor RXR-alpha (Homo sapiens) (P19793 whole entry, looked up): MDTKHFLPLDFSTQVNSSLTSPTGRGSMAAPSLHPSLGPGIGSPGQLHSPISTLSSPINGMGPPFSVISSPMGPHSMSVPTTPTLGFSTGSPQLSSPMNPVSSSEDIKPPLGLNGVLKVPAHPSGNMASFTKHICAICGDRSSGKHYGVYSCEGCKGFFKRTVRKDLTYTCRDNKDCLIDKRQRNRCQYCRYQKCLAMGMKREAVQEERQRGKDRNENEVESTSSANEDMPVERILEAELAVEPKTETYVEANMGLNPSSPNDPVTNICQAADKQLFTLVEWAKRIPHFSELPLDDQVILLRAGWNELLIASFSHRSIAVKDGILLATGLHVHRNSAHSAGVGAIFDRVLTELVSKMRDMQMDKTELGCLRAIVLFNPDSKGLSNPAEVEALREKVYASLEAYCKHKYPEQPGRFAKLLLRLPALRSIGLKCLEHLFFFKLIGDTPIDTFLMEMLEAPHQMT

[9] = molecular target: Peroxisome proliferator-activated receptor gamma (Homo sapiens) (UniProt P37231); test: qHTS assay for small molecule antagonists of peroxisome proliferator-activated receptor gamma signaling (AID 588537; active = well fitted inhibition curve with a large enough effect in the signal ratio, with a control signal flat, not every such curve was filed as active; the % refers to the signal ratio; also: potency is read from the fitted curve at half-maximal effect)
Outline: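 Antagonist mode, beta-lactamase reporter in HEK293; charcoal/dextran FBS 1%; 3000 cells/well, 37 C 6-6.5 h; cpd titration + rosiglitazone 50 nM final, 16 h 37 C; CCF4, 2 h RT; 460/530 nm; Hill fit → IC50, efficacy.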

[10] = qHTS assay for small molecule agonists of retinoid X receptor alpha signaling (AID 588544); conditions: HEK293T RXRa-UAS-bla, beta-lactamase reporter, 18 h; 530 nm emission; also: potency is read from the fitted curve at half-maximal effect
[11] = qHTS Assay for Identification of Small Molecule Antagonists for Thrombopoietin (TPO) Signaling Pathway (AID 918; active = well fitted curve in the direction sought with a large enough effect; an effect the other way counts as inactive or inconclusive; also: potency is read from the fitted curve at half-maximal effect; nearly all actives have a fitted effect of over 60% in size); conditions: TPO-dependent cell signaling reporter, antagonist mode
Outline: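 Ba/F3 (murine, hTPO-R, GPIIb-luc reporter); overnight IL-3 withdrawal; cpd + TPO 26 pM final (EC50); 24 h 37 C/5% CO2; Steadylite luminescence after 10 min RT.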

[12] = molecular target: Muscarinic acetylcholine receptor M1 (Rattus norvegicus) (UniProt P08482); test: qHTS Assay for Antagonists of Acetylcholine Muscarinic M1 Receptor: Measurement of IP-One Response (AID 944; active = well fitted curve in the direction sought with a large enough effect; an effect the other way counts as inactive or inconclusive; also: nearly all actives have a fitted effect of over 75% in size)
Sequence of Muscarinic acetylcholine receptor M1 (Rattus norvegicus) (P08482 whole entry, looked up): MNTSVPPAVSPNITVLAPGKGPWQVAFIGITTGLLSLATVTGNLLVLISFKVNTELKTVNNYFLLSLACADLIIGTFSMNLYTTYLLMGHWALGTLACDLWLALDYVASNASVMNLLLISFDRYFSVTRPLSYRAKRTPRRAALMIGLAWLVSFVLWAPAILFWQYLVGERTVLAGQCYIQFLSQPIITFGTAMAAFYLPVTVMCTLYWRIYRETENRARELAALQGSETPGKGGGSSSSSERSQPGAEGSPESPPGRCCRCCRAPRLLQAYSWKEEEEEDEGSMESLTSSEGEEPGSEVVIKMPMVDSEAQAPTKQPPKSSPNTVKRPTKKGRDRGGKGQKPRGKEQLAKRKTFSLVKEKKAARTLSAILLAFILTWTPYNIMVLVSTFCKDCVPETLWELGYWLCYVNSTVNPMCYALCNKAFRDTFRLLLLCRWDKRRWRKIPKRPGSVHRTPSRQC
Outline: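 M1-CHO (rat), 2000 cells/well, overnight recovery; cpd 10 min; carbachol EC80 (200 nM), 30 min, HEPES buffer + 50 mM LiCl pH 7.4; IP-One HTRF, Ex 337, Em 620/665 nm.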

[13] = qHTS Assay for Identification of Small Molecule Agonists for Hypoxia Response Element Signaling Pathway (AID 914; active = well fitted activation curve with a large enough effect in the signal ratio, with a control signal flat, not every such curve was filed as active; the % refers to the signal ratio); conditions: ME-180 (cervical carcinoma) HRE-bla reporter, beta-lactamase ratio, CoCl2, 17 h; activation: stronger effect = higher value
Outline: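 In Opti-MEM containing 0.5% dialyzed FBS and 10 mM HEPES, ME-180 HRE-bla cells received a compound titration and EC50 CoCl2. They were incubated 17 hours, then CCF4-loaded 2.5 hours at room temperature before ratio reading.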

[14] = molecular target: Ubiquitin carboxyl-terminal hydrolase 1 (Homo sapiens) (UniProt O94782); test: Inhibitors of USP1/UAF1: Pilot qHTS (AID 504865; active = well fitted curve in the direction sought with a large enough effect; an effect the other way counts as inactive or inconclusive;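 also: rhodamine fluorescence freed from ubiquitin-rhodamine substrate followed over time; top concentration of the series differs between compounds; nearly all actives have a fitted effect of over 35% in size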)
Sequence of Ubiquitin carboxyl-terminal hydrolase 1 (Homo sapiens) (O94782 whole entry, looked up): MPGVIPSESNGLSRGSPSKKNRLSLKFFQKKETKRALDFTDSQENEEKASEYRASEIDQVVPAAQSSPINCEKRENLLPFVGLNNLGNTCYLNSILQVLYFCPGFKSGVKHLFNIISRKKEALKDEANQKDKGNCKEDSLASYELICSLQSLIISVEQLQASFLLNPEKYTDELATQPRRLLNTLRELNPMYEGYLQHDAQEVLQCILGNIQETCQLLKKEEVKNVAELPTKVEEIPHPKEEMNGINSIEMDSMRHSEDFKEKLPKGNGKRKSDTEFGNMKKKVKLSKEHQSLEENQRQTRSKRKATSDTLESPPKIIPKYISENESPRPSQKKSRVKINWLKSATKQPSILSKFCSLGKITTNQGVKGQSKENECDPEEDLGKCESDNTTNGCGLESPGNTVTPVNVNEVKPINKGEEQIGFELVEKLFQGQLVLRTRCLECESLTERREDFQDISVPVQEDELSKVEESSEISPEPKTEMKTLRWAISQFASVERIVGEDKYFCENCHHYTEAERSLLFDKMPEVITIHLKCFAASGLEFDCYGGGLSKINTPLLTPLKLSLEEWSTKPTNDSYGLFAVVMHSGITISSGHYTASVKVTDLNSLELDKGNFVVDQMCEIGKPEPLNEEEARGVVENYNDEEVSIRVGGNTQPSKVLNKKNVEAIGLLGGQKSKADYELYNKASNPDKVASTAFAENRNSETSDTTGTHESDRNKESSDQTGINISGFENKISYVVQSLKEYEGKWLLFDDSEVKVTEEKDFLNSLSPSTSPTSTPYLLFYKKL
Outline: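 Deubiquitinase activity followed as kinetic rhodamine fluorescence release from 150 nM Ub-Rho. 1 nM USP1/UAF1 with compound, after 15 min room-temperature preincubation, in HEPES pH 7.8 buffer containing TCEP, EDTA, BSA and Tween-20.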

[15] = molecular target: Pyruvate kinase (Leishmania mexicana) (UniProt Q27686); test: qHTS Validation Assay for Inhibitors of Leishmania Mexicana Pyruvate Kinase (AID 945; active = well fitted curve in the direction sought with a large enough effect; an effect the other way counts as inactive or inconclusive)
Outline: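 An endpoint luciferase assay: 0.2 nM LmPYK E451W turns over 0.5 mM PEP with 0.1 mM ADP for 1 h at room temperature, pH 7.2, before PKLight addition. Values are normalized to DMSO-only wells.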

[16] = molecular target: Pyruvate kinase PKM (Homo sapiens) (UniProt P14618); test: qHTS Assay for Activators of Human Muscle Pyruvate Kinase (AID 954; active = well fitted curve in the direction sought with a large enough effect, not every such curve was filed as active)
Outline: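 Purified human PKM2 (0.1 nM) with 0.5 mM PEP (Km) and 0.1 mM ADP in 50 mM imidazole pH 7.2, KCl, MgCl2, 1 h at room temperature; ATP formed read by coupled luciferase luminescence. Normalized to no-enzyme/110 uM thiadiazolimine inhibition; 0.3 nM enzyme column for activation.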

[17] = molecular target: Alpha-galactosidase (Coffea arabica) (UniProt Q42656); test: Counterscreen for Glucocerebrosidase Inhibitors: qHTS Assay for Coffee Bean alpha-Galactosidase at pH 4.5 (AID 957; active = well fitted curve in the direction sought with a large enough effect; an effect the other way counts as inactive or inconclusive; also: series mostly up to about 77 µM)
Sequence of Alpha-galactosidase (Coffea arabica) (Q42656 whole entry, looked up): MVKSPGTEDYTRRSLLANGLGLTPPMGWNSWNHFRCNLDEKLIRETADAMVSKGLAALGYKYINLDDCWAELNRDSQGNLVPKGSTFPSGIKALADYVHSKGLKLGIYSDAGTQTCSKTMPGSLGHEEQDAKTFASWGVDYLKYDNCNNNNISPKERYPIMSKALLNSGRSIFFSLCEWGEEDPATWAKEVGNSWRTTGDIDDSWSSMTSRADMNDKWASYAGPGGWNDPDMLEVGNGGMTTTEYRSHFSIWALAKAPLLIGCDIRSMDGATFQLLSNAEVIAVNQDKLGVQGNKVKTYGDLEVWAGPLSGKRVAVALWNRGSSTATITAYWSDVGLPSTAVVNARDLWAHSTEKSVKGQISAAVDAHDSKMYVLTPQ
Outline: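 Coffee bean alpha-galactosidase 2 nM, substrate 4-MU-alpha-Gal 80 uM, pH 4.5 citrate/Tween-20, 20 min RT. Cpd titration 0.7 nM–77 uM. Stop pH 10, fluorescence 365/440 nm; Hill-equation AC50.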

[18] = molecular target: alpha-glucosidase (Oryza sativa, rice) (UniProt Q653V4); test: Counterscreen for Glucocerebrosidase Inhibitors: qHTS Assay for Rice alpha-Glucosidase at pH 5.0 (AID 997; active = well fitted curve in the direction sought with a large enough effect; an effect the other way counts as inactive or inconclusive)
Outline: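 Rice alpha-glucosidase (4 nM final) with 400 uM 4-methylumbelliferyl-alpha-D-glucopyranoside in citrate buffer pH 5.0, 20 min at room temperature, stopped at pH 10; fluorescence 365/440 nm, compounds 0.7 nM–77 uM, AC50 from Hill fits.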

[19] = molecular target: Alpha-galactosidase (Coffea arabica) (UniProt Q42656); test: Counterscreen for Glucocerebrosidase Inhibitors: qHTS Assay for Coffee Bean alpha-Galactosidase at pH 5.9 (AID 998; active = well fitted curve in the direction sought with a large enough effect; an effect the other way counts as inactive or inconclusive)
Outline: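 Compounds were titrated from 0.7 nM to 77 uM against green coffee bean alpha-galactosidase (2 nM) using 80 uM fluorogenic 4-methylumbelliferyl substrate. After 20 min at room temperature, reactions were stopped at pH 10 and read by fluorescence.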

O=[N+]([O-])c1cc(C(F)(F)F)cc([N+](=O)[O-])c1Cl
Potency [1]: inactive
Potency [2]: inactive
activation [3]: -1.74% (inactive)
Potency [4]: inactive
max response [5]: 32.3%
Potency [6]: inactive
Potency [7]: inactive
Potency [8]: inactive

O=C1C2(Cl)C3(Cl)C4(Cl)C(Cl)(Cl)C5(Cl)C3(Cl)C1(Cl)C5(Cl)C24Cl (stereo not drawn)
activation [3]: 1.21% (inactive) and 8.36% (inactive)
Potency [4]: 39.8 µM (active)
Potency [9]: 44.7 µM (active) and inactive

CN(C)c1ccc(N=O)cc1
Potency [1]: inactive
activation [3]: -4.92% (inactive)

Oc1c(Br)c(Br)c(Br)c(Br)c1Br
Potency [2]: 28.2 µM (active)
Potency [4]: 39.8 µM (active)

O=C(O)C1C(C(=O)O)C2(Cl)C(Cl)=C(Cl)C1(Cl)C2(Cl)Cl (stereo not drawn)
Potency [1]: inactive
Potency [2]: inactive
Potency [4]: inactive
max response [10]: -3.38%
Potency [8]: inactive

CCCCCCCCn1sccc1=O
Potency [1]: inactive
activation [3]: 6.4% (inactive)
Potency [7]: inactive

OC(c1ccc(Cl)cc1)(c1ccc(Cl)cc1)C(Cl)(Cl)Cl
Potency [1]: inactive
Potency [2]: inactive
activation [3]: 3.21% (inactive) and 2.17% (inactive)
Potency [7]: inactive
max response [10]: -15%
Potency [8]: inactive

Clc1ccc(C(c2ccc(Cl)cc2)C(Cl)Cl)cc1
Potency [1]: inactive
max response [5]: -7.51%
Potency [6]: inactive
max response [10]: -1.02%
Potency [8]: inactive

N#CC(Cl)Cl
max response [10]: 17.1%
Potency [8]: inactive

N#CSCSC#N
activation [3]: 17.3% (inactive)
Potency [9]: 35.5 µM (active)

FC(F)(F)c1ccc(Cl)cc1
Potency [1]: inactive
Potency [2]: inactive
activation [3]: 3.21% (inactive) and 2.89% (inactive)
Potency [4]: inactive
max response [5]: -2.48% and -14.3%
Potency [6]: inactive
Potency [7]: inactive
Potency [9]: inactive
max response [10]: -3.02% and -12.4%
Potency [8]: inactive

c1ccc2cc3c(cc2c1)-c1cccc2cccc-3c12
max response [10]: 21%
Potency [8]: 2.82 µM (active)

C#CCO
Potency [4]: inactive
max response [5]: 29.5%
Potency [6]: inactive
Potency [7]: inactive
Potency [8]: inactive

O=[N+]([O-])C(Br)Br
max response [5]: -33.2%
Potency [6]: inactive
Potency [7]: inactive
Potency [9]: inactive
max response [10]: -3.79%
Potency [8]: inactive

Oc1cc2c(cc1O)[C@H]1c3ccccc3CN[C@@H]1CC2
Potency [11]: 10 µM (active)
Potency [12]: inactive

OC(Cc1ccccc1)(c1ccccc1)C1CN2CCC1CC2 (stereo not drawn)
activation [13]: 10.8% (inactive)

CC(C)C[C@H](NC(=O)[C@@H]1CCCN1C(=O)[C@@H](N)Cc1ccc(O)cc1)C(=O)NCC(N)=O (H-YPLG-NH2)
activation [13]: -10.4% (inactive)

CCCCCCCCCCCCCC(=O)O[C@H]1[C@@H](C)[C@@]2(O)[C@@H](C=C(CO)C[C@]3(O)C(=O)C(C)=C[C@@H]23)C2C(C)(C)[C@]21OC(C)=O (stereo partly drawn)
Potency [12]: inactive

Oc1cc2c(cc1O)[C@H]1c3ccccc3CN[C@H]1CC2
Potency [14]: inactive

COC[C@H]1OC(=O)c2coc3c2[C@@]1(C)C1=C(C3=O)[C@H]2CCC(=O)[C@@]2(C)C[C@H]1OC(C)=O
Potency [14]: inactive

C[C@@H]1O[C@@H](O[C@H]2C[C@@H](O)[C@]3(CO)[C@@H]4[C@@H](O)C[C@]5(C)[C@H]([C@@H]6COC(=O)C6)CC[C@@]5(O)[C@H]4CC[C@@]3(O)C2)[C@H](O)[C@H](O)[C@@H]1O
Potency [15]: inactive
outcome [16]: inactive
outcome [17]: inactive
outcome [18]: inactive
outcome [19]: inactive
